Most compounds without a hit are left out; they make up all but 3.9% or so of the library.
CASP6 VEID inh: caspase-6 (human) enzyme inhibition. P55212. purified caspase-6, Z-VEID-R110 cleavage fluorescence. inhibition, % at 12.5 µM. 350,000 tested, 0.53% active. AID 686996;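 active = mean inhibition across replicates at least about 35%, with every replicate also reaching that limit, limit read from the data; inconclusive = only one of the two criteria met; inactive = neither criterion met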;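 also: 0% = median of neutral control wells and 100% = no fluorescence left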
Target sequence (P55212 24-179 limits assumed): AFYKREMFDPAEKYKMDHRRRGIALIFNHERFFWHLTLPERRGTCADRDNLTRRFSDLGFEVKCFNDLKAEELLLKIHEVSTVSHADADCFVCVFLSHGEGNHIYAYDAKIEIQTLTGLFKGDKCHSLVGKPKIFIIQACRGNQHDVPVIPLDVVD
Target sequence (P55212 194-293 limits assumed): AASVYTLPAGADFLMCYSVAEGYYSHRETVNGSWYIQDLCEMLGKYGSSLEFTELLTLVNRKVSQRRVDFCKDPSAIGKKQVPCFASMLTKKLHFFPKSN
N-glyco inh: blocks N-linked glycosylation in D54 reporter cells; D54 ERlucT glycosylation luciferase reporter, 24 h; percent of 100 nM tunicamycin response; reporter increase, % at 12.5 µM; 360,000 tested, 0.23% active; AID 588692;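 active = mean luciferase reporter signal, scaled so untreated is 0 and the glycosylation-blocking control 100, at or above a set limit in every replicate; inconclusive = mean reaches the limit but not every replicate does; inactive = mean below the limit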;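 also: luciferase carries N-glycosylation sites so blocking glycosylation raises the light; 0% = median of neutral control wells and 100% = median of 100 nM tunicamycin wells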
NSD2 inh: NSD2 (human) methyltransferase inhibition | O96028 | NSD2 peptide methylation, AlphaScreen, 120 min | inhibition, % at 12.5 µM | 310,000 tested, 0.54% active | AID 743445; in the data active = inhibition above about 50%
Mot1-301 SUMO: SUMOylation pathway inhibition by Mot1-301 growth rescue; S. cerevisiae Mot1-301 growth rescue, ATP luminescence, 38.5C; percent above DMSO median, 100 means doubled; growth rescue, % at 18.8 µM; 320,000 tested, 1% active; AID 2716;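 active = every valid replicate shows activation above 250% relative to neutral control wells; inactive = the rest, any valid replicate at or below 250%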;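 also: OY570 slx delta 5 strain wells were the positive control but not used for scaling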
CDK5 inh: blocks human CDK5/p35 kinase activity; Q00535+Q15078; Recombinant CDK5/p35, ADP-Glo luminescence, 60 min; inhibition, % at 10 µM; 330,000 tested, 0.01% active; AID 488839;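 active = highest replicate inhibition of at least 50% and at least 75% of replicates reaching 50%; inconclusive = only one of the two criteria met; inactive = both criteria failed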;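 also: plate controls were DMSO neutral control for no effect and GW8510 at 10 µM for full effect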
ALR inh: inhibitors of human sulfhydryl oxidase ALR. P55789. purified ALR, DTT oxidation, H2O2 HRP-luminol luminescence. inhibition, % (concentration not given with the values). 290,000 tested, 3.8% active;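 active = mean replicate inhibition above about 79%, with every replicate also reaching it, limit read from the data; inconclusive = only one of the two criteria met; inactive = mean below limit and not every replicate reaching it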
Target sequence (P55789 whole entry, looked up): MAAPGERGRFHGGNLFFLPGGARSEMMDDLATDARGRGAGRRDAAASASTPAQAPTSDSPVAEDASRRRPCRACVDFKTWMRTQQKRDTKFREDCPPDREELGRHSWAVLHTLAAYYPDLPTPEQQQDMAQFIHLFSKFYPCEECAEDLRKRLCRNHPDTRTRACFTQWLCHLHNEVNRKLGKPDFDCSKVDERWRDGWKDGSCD
Numbers without * were called inactive.

What do the screens show for `O=c1oc2c3c4c(cc2s1)CCCN4CCC3`?
N-glyco inh: 1.9; NSD2 inh: 22.3; Mot1-301 SUMO: 1.2; CDK5 inh: 0.8; ALR inh: 99.1*

What do the screens show for `CC1=NNC(=O)C1CC(=O)N/N=C/C(C)=C/c1ccccc1` (configuration not stated)?
CASP6 VEID inh: 1.9; N-glyco inh: -0.1; NSD2 inh: -0.9; Mot1-301 SUMO: -2.0; CDK5 inh: 1.6; ALR inh: 94.1*

How did COc1ccc(CNC(=O)C2CC(=O)N(C3CCCCC3)C2)cc1 (configuration not stated) do in these assays?
CASP6 VEID inh: -2.8; N-glyco inh: 0.5; Mot1-301 SUMO: -9.9; CDK5 inh: 1.8; ALR inh: -7.3

Results for C[C@@H]1CN([C@H](C)CO)C(=O)c2cc(-c3ccncc3)cnc2O[C@H]1CN(C)C(=O)c1ccncc1 ?
CASP6 VEID inh: 0.5

Results for O=C(C[C@@H]1C[C@@H]2c3cc(NS(=O)(=O)c4ccc(F)cc4)ccc3O[C@@H]2[C@H](CO)O1)NCc1ccncc1 ?
CASP6 VEID inh: 0.8

What do the screens show for `N#CC(C#N)=CNc1cccnc1`?
CASP6 VEID inh: -1.2; N-glyco inh: 2.2; NSD2 inh: -3.2; Mot1-301 SUMO: -14.8; CDK5 inh: -1.0; ALR inh: 2.2

What do the screens show for `COc1cc(/C=C2\CC/C(=C\c3cc(OC)c(OC)c(OC)c3)C2=O)cc(OC)c1OC`?
CASP6 VEID inh: -0.1; N-glyco inh: 3.2; NSD2 inh: 2.0; Mot1-301 SUMO: -11.9; CDK5 inh: 0.5; ALR inh: -4.3

Results for O/N=C/c1cc(Br)ccc1OCc1ccccc1F ?
N-glyco inh: -1.7; NSD2 inh: 0.0; Mot1-301 SUMO: 0.5; CDK5 inh: 0.2; ALR inh: -1.8

What do the screens show for `CC1CC(C)(C)NC(=S)N1CCC(=O)N1CCN(c2ccccc2)CC1` (configuration not stated)?
CASP6 VEID inh: -1.6; N-glyco inh: 2.3; NSD2 inh: 0.2; Mot1-301 SUMO: -1.3; CDK5 inh: 1.9; ALR inh: inconclusive

How did COc1cccc(/C=N/NC(=O)CNC(=O)c2ccncc2)c1O do in these assays?
CASP6 VEID inh: -3.5; N-glyco inh: -3.9; NSD2 inh: -0.4; Mot1-301 SUMO: 11.5; CDK5 inh: 2.3; ALR inh: 90.5*

What do the screens show for `CCc1oc2ccccc2c1C(=O)CCN1CCCCC1`?
N-glyco inh: -1.4; NSD2 inh: 6.4; Mot1-301 SUMO: 12.0; CDK5 inh: -0.7; ALR inh: 97.1*

Results for CCOc1ccc2nc(NC(=O)CS(=O)(=O)c3ccc(C)cc3)sc2c1 ?
CASP6 VEID inh: 7.1; N-glyco inh: -2.2; NSD2 inh: 2.7; Mot1-301 SUMO: 352.8; CDK5 inh: -0.1; ALR inh: 80.9*

What do the screens show for `C[C@H]1CN([C@@H](C)CO)C(=O)Cc2cc(NC(=O)CCN3CCOCC3)ccc2O[C@@H]1CN(C)CC1CC1`?
CASP6 VEID inh: -48.1

How did CC1CCc2c(sc3nc(CN4CCOCC4)nc(Sc4ccccc4)c23)C1 (configuration not stated) do in these assays?
N-glyco inh: -0.6; NSD2 inh: 3.0; Mot1-301 SUMO: 146.9; CDK5 inh: 2.3; ALR inh: 98.4*

How did Cc1ccc(NC(=O)CSc2nc(N)cc(=O)[nH]2)cc1S(=O)(=O)N1CCCCCC1 do in these assays?
CASP6 VEID inh: -0.6; N-glyco inh: -2.1; NSD2 inh: 0.8; Mot1-301 SUMO: -11.9; CDK5 inh: 0.7; ALR inh: 98.5*

How did C[C@@H]1CN([C@H](C)CO)C(=O)c2cc(NC(=O)CCN3CCOCC3)ccc2O[C@H]1CN(C)C(=O)Nc1ccc(C(F)(F)F)cc1 do in these assays?
CASP6 VEID inh: 3.6

What do the screens show for `COc1ccc(N2CCN(Cc3nnnn3C3CCCCC3)CC2)cc1`?
CASP6 VEID inh: -1.4; N-glyco inh: 0.2; NSD2 inh: 0.4; Mot1-301 SUMO: 35.3; CDK5 inh: 0.8; ALR inh: 22.7

How did COc1ccc(CCNC(=O)COC(=O)CCC(=O)c2ccc(F)cc2)cc1 do in these assays?
CASP6 VEID inh: -1.9; N-glyco inh: 1.6; NSD2 inh: -5.2; Mot1-301 SUMO: 5.1; CDK5 inh: -0.1; ALR inh: 84.6*

What do the screens show for `COc1ccc(/C=N/n2cncn2)cc1CSc1ccccn1`?
N-glyco inh: -2.2; NSD2 inh: -0.1; Mot1-301 SUMO: -12.0; CDK5 inh: 3.8; ALR inh: 99.1*

How did CCOC(=O)CSc1nc(N2CCOCC2)c2c(c1C#N)CC(C)(C)OC2 do in these assays?
CASP6 VEID inh: 1.0; N-glyco inh: 0.3; NSD2 inh: -1.8; Mot1-301 SUMO: 7.8; CDK5 inh: -0.5; ALR inh: 0.2

Results for Cc1cc(N2C(=O)C(O)=C(C(=O)c3ccco3)C2c2cccc(O)c2)no1 (configuration not stated) ?
CASP6 VEID inh: 6.2; N-glyco inh: 0.5; NSD2 inh: 6.6; Mot1-301 SUMO: -0.7; CDK5 inh: -0.8; ALR inh: -4.1

How did CC(=O)N[C@H]1C=C[C@@H](CC(=O)NCC2CCCCC2)O[C@@H]1CO do in these assays?
CASP6 VEID inh: 2.1

What do the screens show for `COc1cc(OC)c2nc(C)c3c(c2c1)N(c1ccc(O)cc1)CC3`?
N-glyco inh: 27.6*; NSD2 inh: 3.9; Mot1-301 SUMO: -15.0; CDK5 inh: 0.5; ALR inh: 25.7

How did C[C@@H]1CN([C@H](C)CO)C(=O)c2cccc(NC(=O)C3CCCCC3)c2O[C@H]1CN(C)C(=O)Nc1ccccc1 do in these assays?
CASP6 VEID inh: -0.5

Results for CCNC(=S)Nc1ccc(Cl)cc1 ?
CASP6 VEID inh: -1.7; N-glyco inh: 1.7; NSD2 inh: -2.3; Mot1-301 SUMO: -5.9; CDK5 inh: 0.0; ALR inh: -3.8

Results for CCC(C)NC(=O)CS(=O)Cc1nc(-c2ccccc2C)oc1C (configuration not stated) ?
CASP6 VEID inh: -2.6; N-glyco inh: 1.6; Mot1-301 SUMO: 8.2; CDK5 inh: -0.8; ALR inh: 98.3*

Results for CO[C@H]1CN(C)C(=O)c2cc(NC(=O)Nc3cccc(Cl)c3)ccc2OC[C@@H](C)NC[C@@H]1C ?
CASP6 VEID inh: 2.9

Results for C=CCOc1ccc(C=NNc2ccc(S(=O)(=O)Nc3ccccc3C(=O)O)cc2[N+](=O)[O-])cc1OC ?
CASP6 VEID inh: 22.1; N-glyco inh: 0.5; NSD2 inh: 4.1; Mot1-301 SUMO: -33.5; CDK5 inh: 1.0; ALR inh: 89.9*

What do the screens show for `COC(=O)CCc1c(C)c(C(=O)c2cc(F)c(F)c(F)c2F)c2ccccn12`?
CASP6 VEID inh: 62.4*; N-glyco inh: 0.6; NSD2 inh: 30.7; Mot1-301 SUMO: 143.4; CDK5 inh: -4.1; ALR inh: -17.1

Results for O=C(CCC(=O)N1CCOc2ccccc21)N1CCOCC1 ?
CASP6 VEID inh: -2.1; N-glyco inh: 0.6; Mot1-301 SUMO: -4.9; CDK5 inh: 0.1; ALR inh: -9.9
